Screening data: PubChem BioAssay, National Center for Advancing Translational Sciences (NCATS)
D2 PAM-1: potentiates the human D2 dopamine receptor allosterically; 360,000 compounds, 0.23% hits; DiscoveRx D2 beta-arrestin cells, luminescence, 90 min; 100% = 57 uM dopamine signal; AID 624464; P14416; potentiation, % (concentration not given with the values); in the data active = potentiation above about 50%
Target sequence (P14416 whole entry, looked up): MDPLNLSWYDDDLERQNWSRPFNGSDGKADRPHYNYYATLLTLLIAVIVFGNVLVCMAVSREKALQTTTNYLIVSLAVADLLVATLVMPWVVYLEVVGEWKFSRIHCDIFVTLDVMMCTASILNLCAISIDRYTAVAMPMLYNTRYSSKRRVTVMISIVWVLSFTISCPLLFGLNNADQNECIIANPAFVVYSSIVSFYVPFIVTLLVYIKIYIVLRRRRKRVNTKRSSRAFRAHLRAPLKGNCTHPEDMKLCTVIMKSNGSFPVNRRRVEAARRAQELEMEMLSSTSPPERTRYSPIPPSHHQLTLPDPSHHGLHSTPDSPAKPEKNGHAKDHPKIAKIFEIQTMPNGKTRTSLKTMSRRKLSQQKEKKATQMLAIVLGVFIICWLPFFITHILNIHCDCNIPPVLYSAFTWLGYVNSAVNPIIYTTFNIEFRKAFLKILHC
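D2 cells co-treated with compound plus 50 nM dopamine (EC20) for 90 min at 37 deg C to detect potentiation. Beta-arrestin recruitment was read as enzyme-fragment luminescence after 1 h at ambient temperature. Full response was set by 57 uM dopamine.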
D2 ag-1: agonists of human D2 dopamine receptor (beta-arrestin). AID 624465. activation, % (no concentration beside the values). P14416. DiscoveRx PathHunter D2 beta-arrestin, luminescence, 90 min; 100% = 57 uM dopamine signal. 360,000 compounds, 0.084% hits; in the data active = activation above about 40%
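DiscoveRx PathHunter D2 beta-arrestin cells (2,100/well) attached overnight, then compound-stimulated 90 min at 37 C in HBSS/10 mM HEPES/0.1% Tween-20 buffer; beta-galactosidase complementation read by luminescence after 1 h at ambient temperature. Dopamine 57 uM final (EC100) as control.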
D2 ag-2: D2 dopamine receptor (human) agonism; P14416; HEK293 T-REx D2 cells, calcium flux agonist mode; activation, % at 2 µM; 340,000 compounds, 0.53% hits; AID 485358;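 active = activation over 3 SD above normal in the single-dose calcium agonist read, cut at about 30% in these data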; also: 0% is about no effect
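Agonism scored from kinetic calcium signal (1 read/sec, 180 s) following compound pin transfer, after a 10 s baseline. Cells: HEK293 Trex line expressing inducible D2 receptor coupled to calcium, dye-loaded after overnight culture at 30 C.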
D2 antagonist: antagonists of human D2 dopamine receptor; P14416; HEK293 TREx D2 cells, calcium flux, dopamine EC80; inhibition, % at 10 µM; 340,000 compounds, 2% hits; AID 485344; in the data active = inhibition above about 30%; inactive = below that, where a call was filed; also: 0% is about no effect
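Inhibition of EC80 dopamine-driven calcium flux, recorded kinetically, defines activity here; cells are a tetracycline-induced HEK293 T-REx line expressing force-coupled D2.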
D2 PAM-2: positively modulates the human D2 dopamine receptor allosterically. P14416. HEK293 T-REx D2, calcium flux, EC20 dopamine potentiation. potentiation, % at 10 µM. 340,000 compounds, 0.34% hits. AID 485347;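 active = potentiation over 3 SD above the plate norm, cut at about 30% in these data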; also: 0% is about no effect
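Tetracycline-induced HEK293 T-REx cells force-coupled to calcium signalling expressed D2; compounds were pin-added after a 10 s baseline, read kinetically 180 s, then an EC20 dopamine challenge followed with a further 180 s calcium read.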
Active calls of the source: *. Sampled rows, rich in hits. Any-hit rate of the full collection: about 2.4%.

Screening CC1CCN(C(=O)CSc2nnc3ccc(-c4cccnc4)nn23)CC1 returned D2 PAM-1 16.0, D2 ag-1 -1.5, D2 ag-2 -0.1, D2 antagonist 37.8* and D2 PAM-2 -4.4.
`Cn1c(=O)c2c(nc(OCc3cccnc3)n2Cc2c(F)cccc2Cl)n(C)c1=O` gave D2 PAM-1 -8.8, D2 ag-1 -2.0, D2 ag-2 0.3 and D2 antagonist 43.3*.
`CCCCSc1nnc(-c2c[nH]c3ccccc23)n1C` gave D2 PAM-1 -4.9, D2 ag-1 11.0, D2 ag-2 0.2, D2 antagonist 7.7 and D2 PAM-2 -2.1.
For CCOC(=O)C1CCCN(C(=O)CSc2ccccc2)C1 (stereo not drawn) the results were D2 PAM-1 -6.0, D2 ag-1 -0.7, D2 ag-2 -0.1, D2 antagonist 3.8 and D2 PAM-2 -7.5.
Screening Cc1csc2ncnc(NC3CCN(Cc4ccccc4)CC3)c12 returned D2 PAM-1 -2.0, D2 ag-1 -1.4, D2 ag-2 -2.6, D2 antagonist 78.6* and D2 PAM-2 -21.1.
Cc1ccc(C)c(NC(=O)CN(C)C(=O)c2ccc3c(=O)n4c(nc3c2)CCC4)c1 was read as D2 PAM-1 -29.4, D2 ag-1 -1.3, D2 ag-2 0.4, D2 antagonist 32.7* and D2 PAM-2 -26.8.
CC(C)N(C(=O)CSc1nc2ccccc2n1Cc1ccccc1)C(C)C was read as D2 PAM-1 -17.4, D2 ag-1 -5.6, D2 ag-2 -1.0, D2 antagonist -24.7 and D2 PAM-2 36.0*.
Cc1ccc(S(=O)(=O)c2nc(-c3ccccc3)oc2N2CCCCCC2)cc1 was read as D2 ag-2 0.6 and D2 PAM-2 -3.6.
Cc1ccc([N+](=O)[O-])c(NC(=O)COC(=O)C2CC3CCCC(C2)C3=O)c1C (stereo not drawn) was read as D2 PAM-1 -11.3, D2 ag-1 -1.0, D2 ag-2 0.3, D2 antagonist 36.4* and D2 PAM-2 -3.7.
Screening O=c1c2cnn(-c3ccc(F)cc3)c2ncn1Cc1ccccc1Cl returned D2 ag-2 0.0 and D2 PAM-2 9.5.
For Cc1cccc(-c2nc3c4ccccc4nc(N4CCN(c5ccccc5F)CC4)n3n2)c1 the results were D2 ag-2 -0.2 and D2 PAM-2 5.8.
Screening Cc1ccc[n+](C(C)C(=O)Nc2ccc(C)c([N+](=O)[O-])c2)c1 (stereo not drawn) returned D2 PAM-1 -36.0, D2 ag-1 -2.7, D2 ag-2 2.9, D2 antagonist 42.8* and D2 PAM-2 -16.7.
`Cc1ccc(S(=O)(=O)N(C(=O)c2ccncc2)c2ccc(OC(=O)c3ccncc3)c3ccccc23)c(C)c1` gave D2 PAM-1 89.9* and D2 ag-1 inconclusive.
Screening O=C(Nc1ccccc1C(=O)NC1CC1)c1ccc([N+](=O)[O-])o1 returned D2 PAM-1 58.7*, D2 ag-1 inconclusive, D2 ag-2 0.3, D2 antagonist -3.1 and D2 PAM-2 15.6.
For CCOC(=O)c1c(C)n(C)c2ccc(OC)c(NC(=O)CN3CCSCC3)c12 the results were D2 PAM-1 -7.7, D2 ag-1 -3.8, D2 ag-2 -0.2, D2 antagonist -12.4 and D2 PAM-2 0.8.
For COc1ccc(CNC(=O)c2cc(-c3ccccc3OC)on2)cc1 the results were D2 PAM-1 -20.2, D2 ag-1 -2.5, D2 ag-2 -0.5, D2 antagonist 91.3* and D2 PAM-2 -27.1.
Screening O=C(COc1ccc2ccccc2c1)NNC(=O)Cc1ccccc1 returned D2 PAM-1 -6.0, D2 ag-1 -0.6, D2 ag-2 -0.2, D2 antagonist -12.3 and D2 PAM-2 0.6.
Screening Cc1cc(C)c(C#N)c(SCS(=O)Cc2ccccc2)n1 (stereo not drawn) returned D2 PAM-1 -6.8, D2 ag-1 1.8, D2 ag-2 -1.2, D2 antagonist -13.1 and D2 PAM-2 -2.6.
Screening CS(=O)(=O)NC1CCN(Cc2ccccc2)CC1 returned D2 PAM-1 -8.5, D2 ag-1 -1.2, D2 ag-2 -0.1, D2 antagonist 28.9 and D2 PAM-2 -6.1.
Screening O=C(Nc1nnc(-c2ccccc2)o1)c1nc2ccccc2s1 returned D2 PAM-1 -18.1, D2 ag-1 -12.3, D2 ag-2 43.9*, D2 antagonist 8.3 and D2 PAM-2 -11.3.
For COC(c1ccccc1)c1nnc(CCC(=O)N2CCCCCCC2)o1 (stereo not drawn) the results were D2 PAM-1 2.5, D2 ag-1 1.4, D2 ag-2 -1.5, D2 antagonist -16.5 and D2 PAM-2 7.4.
Screening CN(C)CC(C)(C)CNc1ccc(S(=O)(=O)N2CCCC2)cn1 returned D2 PAM-1 -2.1 and D2 ag-1 0.9.
For COc1ccc(OCC(O)CN2CCN(c3ccc(OC)cc3)CC2)cc1 (stereo not drawn) the results were D2 PAM-1 -39.2, D2 ag-1 -4.7, D2 ag-2 2.5, D2 antagonist -6.0 and D2 PAM-2 8.3.
For O=C(NC1CC2CCCC(C1)N2Cc1cccs1)N1CCOCC1 (stereo not drawn) the results were D2 PAM-1 -38.7 and D2 ag-1 -2.5.
`O=[N+]([O-])c1ccccc1NCCNS(=O)(=O)c1ccc(Cl)cc1` gave D2 PAM-1 -15.4, D2 ag-1 -3.6, D2 ag-2 2.0, D2 antagonist 33.8* and D2 PAM-2 -2.3.
For CCCCSc1nnc2c(n1)OC(c1ccc(Br)s1)N(C(C)=O)c1ccccc1-2 (stereo not drawn) the results were D2 ag-2 4.4 and D2 PAM-2 0.9.
For CCOC(=O)Cn1c(=O)n(CC2CCCO2)c2nc(-c3ccc(OCC)cc3)nc(C(N)=O)c21 (stereo not drawn) the results were D2 ag-2 -1.5 and D2 PAM-2 -4.2.
For Cc1ccc(S(=O)(=O)N(C)C)cc1NC(=S)Nc1ccc2cn[nH]c2c1 the results were D2 PAM-1 -13.8, D2 ag-1 -4.1, D2 ag-2 -1.8, D2 antagonist 43.0* and D2 PAM-2 -12.4.
For CCC1=C(OC(=O)N(CC)CC)N2C(=O)OC(=NCC(=O)OC)[C@]2(Cc2ccccc2)[C@H]2C1=CC[C@H]1C(=O)NC(=O)[C@H]12 the results were D2 PAM-1 -6.4, D2 ag-1 -4.1, D2 ag-2 0.5, D2 antagonist 53.2* and D2 PAM-2 -0.5.
For CN1CCc2c(n(CC(O)CN(CCO)CCO)c3ccccc23)C1=O (stereo not drawn) the results were D2 PAM-1 -8.1, D2 ag-1 -5.5, D2 ag-2 -2.9, D2 antagonist 6.5 and D2 PAM-2 11.2.
CCS(=O)(=O)N1CCN(c2ccccc2F)CC1 was read as D2 PAM-1 -5.9, D2 ag-1 -2.7, D2 ag-2 0.6, D2 antagonist -2.0 and D2 PAM-2 2.5.
`Cc1ccccc1Nc1nc(N)nc(COC(=O)CCS(=O)(=O)c2ccccc2)n1` gave D2 PAM-1 -4.3, D2 ag-1 1.3, D2 ag-2 2.4, D2 antagonist 31.7* and D2 PAM-2 -13.1.
Screening COC(=O)[C@@]1(Cc2ccc(F)cc2)[C@H]2c3cc(C(=O)N4CCCC4)n(CCO)c3C[C@H]2CN1C(=O)c1ccccc1 returned D2 PAM-1 -2.2, D2 ag-1 -6.7, D2 ag-2 0.2, D2 antagonist -2.3 and D2 PAM-2 5.8.
